# Compound activity (PubChem)
# Hits are enriched below; roughly 1.3% of the tested compounds scored in any of these assays.
# Vif-A3G inh: inhibitors of Vif-APOBEC3G interaction; Q9HC16; HeLa A3G-eYFP + Vif (tagged APOBEC3G with the HIV-1 protein that degrades it), YFP fluorescence, overnight; Potency, µM (titrated, usually from 46.1 µM), without a hit: top-dose activity, negative = active, most hits filed as inhibitors; hit rate 0.076% among 410,000; also: potency is read from the fitted curve at half-maximal effect; % is scaled to controls: 0 for no effect and ±100 for the full control effect; nearly all actives have a fitted effect of over 60% in size
#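 HeLa cells stably expressing Vif and C-terminally eYFP-tagged A3G, seeded overnight at 37 deg C, then exposed to compound by pintool overnight at 37 deg C. Rise in yellow fluorescence (Ex 488/Em 500-530, Acumen) marks blocked Vif-driven A3G degradation.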
# TRPML1 inh: blocks the human TRPML1 channel; activity change, negative = inhibition, % (no concentration beside the values); Q9GZU1; hit rate 0.02% among 390,000; TRPML1-inducible cells, Ca2+ dye fluorescence, FDSS; hits give low values; inhibition of EC80 agonist-evoked calcium signal; in the data active = activity change below about -50%; inconclusive = between about -30% and that limit;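 also: stimulus is agonist 54-4 at its EC80 concentration; % is scaled to controls: 0 for no effect and ±100 for the full control effect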
# Target sequence (Q9GZU1 whole entry, looked up): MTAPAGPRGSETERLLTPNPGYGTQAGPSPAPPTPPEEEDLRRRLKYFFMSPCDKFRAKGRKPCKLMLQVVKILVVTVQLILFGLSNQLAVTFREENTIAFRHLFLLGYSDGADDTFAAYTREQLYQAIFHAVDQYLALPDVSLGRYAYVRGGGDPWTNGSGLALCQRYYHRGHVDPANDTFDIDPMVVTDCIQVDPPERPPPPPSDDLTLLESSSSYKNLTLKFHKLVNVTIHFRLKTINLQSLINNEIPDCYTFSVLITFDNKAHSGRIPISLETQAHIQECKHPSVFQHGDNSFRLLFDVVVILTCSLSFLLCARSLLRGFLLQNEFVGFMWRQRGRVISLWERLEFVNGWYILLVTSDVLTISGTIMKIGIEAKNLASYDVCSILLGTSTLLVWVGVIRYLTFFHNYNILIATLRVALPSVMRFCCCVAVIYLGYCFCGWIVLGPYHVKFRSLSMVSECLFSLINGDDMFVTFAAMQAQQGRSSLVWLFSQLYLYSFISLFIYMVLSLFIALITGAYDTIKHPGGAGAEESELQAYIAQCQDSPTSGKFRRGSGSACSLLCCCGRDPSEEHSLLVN
#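 Tet-induced TRPML1-DL cells loaded with Ca8 no-wash calcium dye were read kinetically on FDSS. Compound addition was followed by EC80 agonist 54-4 (4 uM final); inhibition was read over 110 s.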
# GRP78 ERSR act: ER stress response induction in glioma. U87-MG GRP78 promoter luciferase reporter, 16 h. Potency, µM, for inactives: at the top dose activation, hits mostly activators. hit rate 0.02% among 420,000; also: potency is read from the fitted curve at half-maximal effect; series mostly up to about 76 µM; % of control where 0% means no effect; nearly all actives have a fitted effect of over 35% in size
#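 Stably transfected U87-MG glioma cells carrying a GRP78-based luciferase sensor; 16 h compound incubation. Luminescence end-point read 10 min after Bright-Glo addition at room temperature.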
# TRPML1 ag: activates the human TRPML1 channel. Q9GZU1. TRPML1-expressing cells, Ca2+ dye fluorescence, FDSS. activation, % (no concentration beside the values). hit rate 0.12% among 410,000. AID 624414; in the data active = activation above about 50%; inconclusive = mostly about 30% to 49%; also: 0% is about no effect
#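 Agonist activity was taken from a 110 s kinetic Ca2+ dye read on the FDSS after pinning compounds onto TRPML1-DL cells. The cells were seeded at 1,500/well with Tet inducer, incubated about 16 h, then dye-loaded at room temperature.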
# 12-LOX inh: blocks human arachidonate 12S-lipoxygenase. hit rate 1.1% among 580,000. AID 1671190. P18054. Potency, µM (series often up to 108 µM), without a hit: top-dose activity change, negative = inhibition, hits mostly inhibitors. purified 12hLO, xylenol orange hydroperoxide absorbance; also: potency is read from the fitted curve at half-maximal effect; % is scaled to controls: 0 for no effect and ±100 for the full control effect
#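 Hydroperoxide product was detected by ferrous iron/xylenol orange as the 573 to 405 nm absorbance ratio. Arachidonic acid at 40 uM (final) was turned over for 30 min at room temperature by 150 nM human 12hLO, pH 7.0 Hepes buffer, after 15 min compound preincubation.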
# Vif-A3F inh: inhibitors of Vif-A3F interaction; Potency, µM (series often up to 46.1 µM), inactives show at the top dose activity, negative = active; AID 602313; HeLa A3F-eYFP + Vif (tagged APOBEC3F with the HIV-1 protein that degrades it), YFP fluorescence increase; hit rate 0.2% among 390,000; also: potency is read from the fitted curve at half-maximal effect; % of control where 0% means no effect; nearly all actives have a fitted effect of over 65% in size
#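 HeLa cells stably expressing Vif plus C-terminally eYFP-tagged A3F were seeded, incubated overnight at 37 deg C, dosed with compound, incubated overnight again at 37 deg C. Yellow fluorescence (Ex 488/Em 500-530) reported blocked Vif-mediated A3F-eYFP degradation.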
# * marks the source's active call; other numbers are inactive results; i = inactive; ? = inconclusive; / = not tested or not shown. Unless noted, calls follow the shape of the dose curve; as a rule, active = well fitted curve in the direction sought with a large enough effect; inconclusive = small, poorly fitted or top-dose-only effect, or another doubt; inactive = no such curve, though single readings can be large; an effect the other way counts as inactive or inconclusive.
SMILES,Vif-A3G inh,TRPML1 inh,GRP78 ERSR act,TRPML1 ag,12-LOX inh,Vif-A3F inh
CSc1ccc(C(C)NC(=O)c2ccc(F)cc2F)cc1 (stereo not drawn),/,/,/,/,-1.0%,/
C/C(=N/NC(N)=S)c1ccc(Br)s1,12.5%,12.2,-4.1%,0.8,25.1µM*,11.2µM*
Cc1ccc2c(c1)sc(-c1ccc(N(C)C)cc1)[n+]2C,?,-4.7,-5.8%,2.4,?,22.4µM*
Cc1ccc(-c2csc(N3CCC[C@@H]3C(=O)NCCn3c(C(F)(F)F)nc4ccccc43)n2)cc1,-3.9%,67.4,-1.5%,1.1,2.1%,-1.8%
COc1ccc(-c2cc(C(=O)N3CCCC3)c3ccccc3n2)c(OC)c1,/,/,/,/,17.8µM*,/
CC(=O)Nc1ccc2nc(SCc3ccc(Cl)cc3)sc2c1,/,/,/,/,20µM*,/
Cc1ccc(C(=O)O)cc1NC(=S)NC(=O)c1ccc(-c2ccccc2)cc1,1.0%,1.2,3.0%,1.6,8.91µM*,18.6%
O=C(c1cc(-c2cccs2)nc2ccccc12)N1CCN(C(=O)C2CC2)CC1,/,/,/,/,7.8%,/
COc1ccc2nc3sc(C(=O)Nc4cc(Cl)c(OC)cc4OC)cc3cc2c1,?,0.1,-1.7%,-0.6,-26.8%,7.08µM*
CN(C)/C=C/C(=O)c1ccc(Br)cc1,0.9%,0.3,1.2%,0.1,7.94µM*,6.4%
CCCCN1C(=O)/C(=C/C=C2/CC(C)(C)CN2C)SC1=S,3.55µM*,-9.5,3.8%,52.8*,?,?
Cc1cc(Cl)ccc1OCc1n[nH]c(=S)n1C1CCCCC1,-7.6%,-4.3,-11.0%,1.2,?,0.0%
COc1cc(OC)c(-c2c3cc(O)c(=O)cc-3oc3cc(O)c(O)cc23)cc1OC,6.7%,-9.6,8.5%,111.8*,?,?
C=CCOc1ccc(/C=C2/C(=O)ON=C2C)cc1OC,-9.2%,-8.7,-1.8%,-0.4,17.8µM*,11.8%
CCOc1ccc(C(=O)NC2CCCN(c3cc(-c4ccccc4)[nH]n3)C2)cc1OCC (stereo not drawn),/,/,/,/,33.9%,/
O=C(COc1ccc(Cl)cc1)Nc1nc2n(n1)C(c1ccccc1)CC(=O)N2 (stereo not drawn),/,/,/,/,40.5%,/
O=C(NC(=S)NC1CCCC1)c1ccccc1,-2.6%,7.8,1.9%,2.3,12.6µM*,?
CCOC(=O)c1c(NC(=O)C2CCCO2)sc(C(C)=O)c1C (stereo not drawn),/,/,/,/,2.7%,/
CCN(c1ccccc1)S(=O)(=O)c1ccc(N2CCN(c3ccc(O)cc3)CC2)nc1,-3.2%,-7.5,-0.7%,0.1,20µM*,11.0%
COC(=O)C1=C(C)N(Cc2ccc(Br)cc2)C(=S)NC1c1ccc(F)cc1 (stereo not drawn),/,/,/,/,39.8µM*,/
CSc1ccc(N2CC(C(=O)N(C)Cc3cnn(Cc4ccccc4)c3)CC2=O)cc1 (stereo not drawn),/,/,/,/,30.1%,/
CC(=O)Nc1ccc(NC(=S)NC(=O)c2ccc(C(C)(C)C)cc2)cc1,/,/,6.9%,/,/,/
CCOc1ccc(C=NNc2ccc(S(=O)(=O)Nc3ccccc3C(=O)O)cc2[N+](=O)[O-])cc1OC,2.1%,25.2,-4.0%,1.9,/,3.9%
O=c1[nH]ncc2c3ccccc3n(Cc3cccc(Cl)c3)c12,?,7.8,1.3%,6.5,-26.1%,25.1µM*
CCn1c(SCC(=O)Nc2cccc(C(F)(F)F)c2)nc2c(c1=O)SCC2,/,/,/,/,1.1%,/
SMILES,Vif-A3G inh,TRPML1 inh,GRP78 ERSR act,TRPML1 ag,12-LOX inh,Vif-A3F inh
C=CCSc1nc2sc3c(c2c(=O)n1CC)CCC3,-3.5%,-3.1,-4.9%,-0.8,-22.6%,22.4µM*
CCc1cccc(CC)c1NC(=O)Cn1cnc2c1c(=O)n(C)c(=O)n2C,/,/,/,/,-41.9%,/
O=[N+]([O-])c1ccc(/C=C/C2=NN(c3ccccc3)C(c3ccco3)C2)cc1 (stereo not drawn),-14.0%,-13.2,-3.8%,59.5*,?,i
NC(=S)NN=C1CCC(C2CCCCC2)CC1 (stereo not drawn),3.9%,-4.0,-5.2%,1.4,35.5µM*,?
O=C(NCC1CC1)C1CCCN1S(=O)(=O)c1ccc(Br)s1 (stereo not drawn),/,/,/,/,-40.8%,/
COc1ccc(CNC(=O)c2ccccc2C(F)(F)F)cc1C(=O)O,/,/,/,/,-28.6%,/
